What all share (experiment): DAPPL (digital affinity profiling via proximity ligation, sequencing); 10 mM Tris-HCl pH 7.5, 50 mM NaCl, 1 mM DTT, 4% glycerol, room temperature, 30 min; GST-TFs on glutathione beads, 16-mer random dsDNA library, 0.1% formaldehyde crosslink after washing; high values mean tight binding
The target in one assay is T1, FLI1 (Homo sapiens, UniProt Q01543 1-452).
T1 sequence: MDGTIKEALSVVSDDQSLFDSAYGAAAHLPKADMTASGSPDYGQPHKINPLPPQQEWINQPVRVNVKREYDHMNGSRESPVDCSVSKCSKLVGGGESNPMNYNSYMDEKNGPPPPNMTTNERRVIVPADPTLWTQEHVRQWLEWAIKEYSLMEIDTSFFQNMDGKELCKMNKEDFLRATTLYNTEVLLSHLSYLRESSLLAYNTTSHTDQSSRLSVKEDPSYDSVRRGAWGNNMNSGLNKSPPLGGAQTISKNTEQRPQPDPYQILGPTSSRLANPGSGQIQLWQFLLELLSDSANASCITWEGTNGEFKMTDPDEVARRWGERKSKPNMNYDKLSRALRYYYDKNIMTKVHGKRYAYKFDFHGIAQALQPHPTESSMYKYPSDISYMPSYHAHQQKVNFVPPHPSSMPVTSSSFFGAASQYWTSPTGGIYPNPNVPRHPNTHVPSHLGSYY
To be noted: protein: recombinant; tags: N-terminal GST; dsDNA, one strand shown. The procedure, abridged: (§1)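 After expression in yeast as GST fusions, human transcription factors were bound to glutathione beads, DNA-barcoded and mixed with a tag-only sample. The pools were incubated with 200 nmole of a 16-mer random double-stranded DNA library in Tris/NaCl/DTT/glycerol buffer (30 min, room temperature), washed and crosslinked with 0.1% formaldehyde. Proximity ligation with BsaI/T4 ligase ran for 1 h at 37 °C, before PCR amplification and sequencing on an Illumina NextSeq500. Binding signal is a hexamer's read frequency for a factor divided by its frequency for the tag-only sample.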

The target in the next assay is T2, ELK1 (Homo sapiens, UniProt P19419 1-428).
T2 sequence: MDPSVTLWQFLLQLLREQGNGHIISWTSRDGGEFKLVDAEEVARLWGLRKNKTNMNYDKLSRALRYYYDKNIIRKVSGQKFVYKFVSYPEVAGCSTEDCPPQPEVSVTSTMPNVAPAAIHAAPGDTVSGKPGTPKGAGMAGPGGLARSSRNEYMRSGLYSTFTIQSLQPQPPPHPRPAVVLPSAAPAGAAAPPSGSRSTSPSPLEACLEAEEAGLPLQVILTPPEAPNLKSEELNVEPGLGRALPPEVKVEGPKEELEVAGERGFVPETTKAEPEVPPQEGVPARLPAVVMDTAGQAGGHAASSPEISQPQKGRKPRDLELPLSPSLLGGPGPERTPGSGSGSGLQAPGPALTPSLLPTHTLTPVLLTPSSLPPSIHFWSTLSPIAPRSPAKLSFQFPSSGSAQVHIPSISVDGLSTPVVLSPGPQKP
To be noted: protein: recombinant; tags: N-terminal GST; dsDNA, one strand shown. The procedure, abridged: as §1

A further assay addresses T3, GABPA (Homo sapiens, UniProt Q06546 1-454).
T3 sequence: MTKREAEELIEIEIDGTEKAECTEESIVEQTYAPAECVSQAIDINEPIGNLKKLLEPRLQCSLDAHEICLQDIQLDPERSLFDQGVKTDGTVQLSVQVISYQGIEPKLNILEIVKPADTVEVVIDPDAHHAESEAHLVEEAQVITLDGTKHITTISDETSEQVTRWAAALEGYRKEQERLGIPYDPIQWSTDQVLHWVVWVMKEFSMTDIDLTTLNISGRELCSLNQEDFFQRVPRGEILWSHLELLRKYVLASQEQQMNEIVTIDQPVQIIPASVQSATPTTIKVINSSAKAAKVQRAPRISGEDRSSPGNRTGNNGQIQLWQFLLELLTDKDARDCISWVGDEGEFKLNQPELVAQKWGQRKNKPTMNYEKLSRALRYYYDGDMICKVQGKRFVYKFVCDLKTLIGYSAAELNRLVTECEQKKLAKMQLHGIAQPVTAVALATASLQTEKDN
To be noted: protein: recombinant; tags: N-terminal GST; dsDNA, one strand shown. Put shortly:
as §1

Another assay has as its target ELF1 (Homo sapiens, UniProt P32519 1-619). To be noted: protein: recombinant; tags: N-terminal GST; dsDNA, one strand shown. The procedure, abridged:
as §1

A further assay addresses T4, EHF (Homo sapiens, UniProt Q9NZC4 1-300).
T4 sequence: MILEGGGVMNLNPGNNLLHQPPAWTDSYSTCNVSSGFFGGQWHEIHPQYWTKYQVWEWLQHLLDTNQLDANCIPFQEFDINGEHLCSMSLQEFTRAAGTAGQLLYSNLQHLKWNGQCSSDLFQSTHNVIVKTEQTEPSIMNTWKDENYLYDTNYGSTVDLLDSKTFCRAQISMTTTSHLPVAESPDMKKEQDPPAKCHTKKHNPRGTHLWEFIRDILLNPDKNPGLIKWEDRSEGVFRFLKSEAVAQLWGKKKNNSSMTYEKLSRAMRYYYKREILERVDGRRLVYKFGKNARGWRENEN
To be noted: protein: recombinant; tags: N-terminal GST; dsDNA, one strand shown. The procedure, abridged:
as §1

For the next assay, the target named is SPIB (Homo sapiens, UniProt Q01892 1-262). To be noted: protein: recombinant; tags: N-terminal GST; dsDNA, one strand shown. Put shortly: as §1
Chain of SPIB (Q01892 whole entry): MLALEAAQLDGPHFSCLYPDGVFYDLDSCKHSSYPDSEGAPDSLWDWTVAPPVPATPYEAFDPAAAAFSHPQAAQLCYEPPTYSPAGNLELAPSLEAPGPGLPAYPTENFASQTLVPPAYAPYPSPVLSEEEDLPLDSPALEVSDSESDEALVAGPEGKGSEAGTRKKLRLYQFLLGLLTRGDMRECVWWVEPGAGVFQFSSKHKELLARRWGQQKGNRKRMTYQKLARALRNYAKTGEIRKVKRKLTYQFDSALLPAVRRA
A further assay has as its target T5, ELK3 (Homo sapiens, UniProt P41970 1-407).
T5 sequence: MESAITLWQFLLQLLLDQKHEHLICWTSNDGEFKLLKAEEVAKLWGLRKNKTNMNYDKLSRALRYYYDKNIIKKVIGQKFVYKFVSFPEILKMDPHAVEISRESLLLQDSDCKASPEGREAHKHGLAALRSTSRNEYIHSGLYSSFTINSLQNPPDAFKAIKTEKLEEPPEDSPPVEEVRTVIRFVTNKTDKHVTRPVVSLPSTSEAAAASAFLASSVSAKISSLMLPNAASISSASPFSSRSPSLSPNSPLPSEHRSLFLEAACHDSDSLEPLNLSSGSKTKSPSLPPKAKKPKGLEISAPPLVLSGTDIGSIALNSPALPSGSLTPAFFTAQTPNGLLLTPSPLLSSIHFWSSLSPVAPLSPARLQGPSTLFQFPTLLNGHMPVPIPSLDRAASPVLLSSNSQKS
To be noted: protein: recombinant; tags: N-terminal GST; dsDNA, one strand shown. Put shortly:
as §1

The target of another assay is T6, FEV (Homo sapiens, UniProt Q99581 1-238).
T6 sequence: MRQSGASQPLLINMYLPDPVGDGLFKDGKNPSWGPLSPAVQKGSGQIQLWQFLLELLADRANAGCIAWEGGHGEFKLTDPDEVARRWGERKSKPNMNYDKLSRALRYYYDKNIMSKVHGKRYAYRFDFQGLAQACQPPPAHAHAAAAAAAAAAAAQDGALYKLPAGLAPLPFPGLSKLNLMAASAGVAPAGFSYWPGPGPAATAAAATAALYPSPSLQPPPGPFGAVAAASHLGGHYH
To be noted: protein: recombinant; tags: N-terminal GST; dsDNA, one strand shown. Put shortly: as §1

The target of the next assay is ETV5 (Homo sapiens, UniProt P41161 1-510). To be noted: protein: recombinant; tags: N-terminal GST; dsDNA, one strand shown. Put shortly:
as §1

The target in a further assay is HSF1 (Homo sapiens, UniProt Q00613 1-529). The note with it: protein: recombinant; tags: N-terminal GST; chain copies: 3; dsDNA, one strand shown. The procedure, abridged: as §1
Chain of HSF1 (Q00613 whole entry): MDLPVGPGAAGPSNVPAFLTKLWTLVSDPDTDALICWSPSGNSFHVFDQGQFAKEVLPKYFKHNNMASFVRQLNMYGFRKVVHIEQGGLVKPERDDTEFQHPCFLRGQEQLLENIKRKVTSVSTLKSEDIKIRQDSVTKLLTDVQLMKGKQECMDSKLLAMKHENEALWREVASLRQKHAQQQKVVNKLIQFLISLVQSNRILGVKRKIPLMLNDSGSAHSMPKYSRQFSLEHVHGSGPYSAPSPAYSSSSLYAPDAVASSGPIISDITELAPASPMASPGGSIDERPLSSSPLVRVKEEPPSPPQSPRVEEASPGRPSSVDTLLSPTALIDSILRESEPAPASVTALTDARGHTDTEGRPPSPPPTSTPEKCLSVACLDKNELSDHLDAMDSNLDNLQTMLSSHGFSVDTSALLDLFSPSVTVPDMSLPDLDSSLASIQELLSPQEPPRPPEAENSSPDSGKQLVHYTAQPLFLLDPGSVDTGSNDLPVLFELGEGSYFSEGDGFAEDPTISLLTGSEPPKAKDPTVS
The next assay deals with T7, SPIC (Homo sapiens, UniProt Q8N5J4 1-248).
T7 sequence: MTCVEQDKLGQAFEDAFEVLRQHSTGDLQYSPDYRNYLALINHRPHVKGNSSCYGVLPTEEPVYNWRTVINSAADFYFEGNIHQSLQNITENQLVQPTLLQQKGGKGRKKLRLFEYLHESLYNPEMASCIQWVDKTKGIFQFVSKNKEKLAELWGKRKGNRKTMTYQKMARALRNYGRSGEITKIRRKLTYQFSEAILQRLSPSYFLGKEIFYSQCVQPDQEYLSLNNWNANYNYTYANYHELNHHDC
To be noted: protein: recombinant; tags: N-terminal GST; dsDNA, one strand shown. The procedure, abridged: as §1

The next assay has as its target ELF4 (Homo sapiens, UniProt Q99607 1-663). The note with it: protein: recombinant; tags: N-terminal GST; dsDNA, one strand shown. Put shortly: as §1
The next assay deals with T8, ELK4 (Homo sapiens, UniProt P28324-2 1-405).
T8 sequence: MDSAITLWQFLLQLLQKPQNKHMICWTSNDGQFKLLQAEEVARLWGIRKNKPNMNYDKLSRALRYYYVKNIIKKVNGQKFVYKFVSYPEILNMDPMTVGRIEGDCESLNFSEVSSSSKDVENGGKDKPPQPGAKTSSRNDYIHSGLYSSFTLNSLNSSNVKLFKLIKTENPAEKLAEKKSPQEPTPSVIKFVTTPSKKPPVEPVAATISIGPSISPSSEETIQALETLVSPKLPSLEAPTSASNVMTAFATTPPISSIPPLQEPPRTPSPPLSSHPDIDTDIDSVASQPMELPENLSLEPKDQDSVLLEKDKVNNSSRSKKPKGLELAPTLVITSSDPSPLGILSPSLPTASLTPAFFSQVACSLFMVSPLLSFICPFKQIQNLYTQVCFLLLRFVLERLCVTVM
To be noted: protein: recombinant; tags: N-terminal GST; dsDNA, one strand shown. The procedure, abridged:
as §1

The next assay deals with T9, ETV2 (Homo sapiens, UniProt O00321 1-342).
T9 sequence: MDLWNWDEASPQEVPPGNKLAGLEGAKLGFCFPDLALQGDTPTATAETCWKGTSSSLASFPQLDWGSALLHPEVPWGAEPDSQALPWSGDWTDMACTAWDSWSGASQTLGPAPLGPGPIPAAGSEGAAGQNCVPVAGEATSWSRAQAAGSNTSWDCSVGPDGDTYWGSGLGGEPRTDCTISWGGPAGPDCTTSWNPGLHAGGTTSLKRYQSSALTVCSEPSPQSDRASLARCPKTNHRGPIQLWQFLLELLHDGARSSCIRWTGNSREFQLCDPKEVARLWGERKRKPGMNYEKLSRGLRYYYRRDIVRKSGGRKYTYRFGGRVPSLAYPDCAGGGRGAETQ
The note with it: protein: recombinant; tags: N-terminal GST; dsDNA, one strand shown. Put shortly: as §1

The next assay addresses T10, ELF3 (Homo sapiens, UniProt P78545 1-371).
T10 sequence: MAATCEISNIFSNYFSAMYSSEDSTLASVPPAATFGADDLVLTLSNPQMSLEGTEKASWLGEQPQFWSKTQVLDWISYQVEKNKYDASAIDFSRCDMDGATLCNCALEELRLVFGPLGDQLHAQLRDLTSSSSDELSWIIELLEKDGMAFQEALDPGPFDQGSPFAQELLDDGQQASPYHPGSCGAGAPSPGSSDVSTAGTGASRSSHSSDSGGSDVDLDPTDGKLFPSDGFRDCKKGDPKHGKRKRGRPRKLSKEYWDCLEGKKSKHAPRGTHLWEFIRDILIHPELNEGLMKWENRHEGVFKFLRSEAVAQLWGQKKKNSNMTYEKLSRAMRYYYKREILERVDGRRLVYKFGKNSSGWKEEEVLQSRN
To be noted: protein: recombinant; tags: N-terminal GST; dsDNA, one strand shown. The procedure, abridged:
as §1

Another assay has as its target CRX (Homo sapiens, UniProt O43186 1-299). To be noted: protein: recombinant; tags: N-terminal GST; dsDNA, one strand shown. The procedure, abridged: as §1
Another assay deals with ETV1 (Homo sapiens, UniProt P50549 1-477). To be noted: protein: recombinant; tags: N-terminal GST; dsDNA, one strand shown. Put shortly: as §1
Chain of ETV1 (P50549 whole entry): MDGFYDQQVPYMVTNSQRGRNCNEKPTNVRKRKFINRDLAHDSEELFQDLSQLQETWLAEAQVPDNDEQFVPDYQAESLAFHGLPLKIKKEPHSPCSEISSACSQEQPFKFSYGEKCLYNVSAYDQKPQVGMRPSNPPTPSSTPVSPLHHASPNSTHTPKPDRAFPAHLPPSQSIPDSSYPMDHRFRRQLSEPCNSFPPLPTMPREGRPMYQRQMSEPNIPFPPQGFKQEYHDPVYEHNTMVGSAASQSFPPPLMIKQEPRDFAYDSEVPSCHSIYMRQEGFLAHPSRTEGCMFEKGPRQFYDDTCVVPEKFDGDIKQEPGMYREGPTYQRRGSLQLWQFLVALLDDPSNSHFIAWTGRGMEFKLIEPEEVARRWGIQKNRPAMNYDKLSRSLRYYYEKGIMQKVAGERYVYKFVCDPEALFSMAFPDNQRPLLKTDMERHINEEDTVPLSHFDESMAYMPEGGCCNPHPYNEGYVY

Chain of ETV5 (P41161 whole entry): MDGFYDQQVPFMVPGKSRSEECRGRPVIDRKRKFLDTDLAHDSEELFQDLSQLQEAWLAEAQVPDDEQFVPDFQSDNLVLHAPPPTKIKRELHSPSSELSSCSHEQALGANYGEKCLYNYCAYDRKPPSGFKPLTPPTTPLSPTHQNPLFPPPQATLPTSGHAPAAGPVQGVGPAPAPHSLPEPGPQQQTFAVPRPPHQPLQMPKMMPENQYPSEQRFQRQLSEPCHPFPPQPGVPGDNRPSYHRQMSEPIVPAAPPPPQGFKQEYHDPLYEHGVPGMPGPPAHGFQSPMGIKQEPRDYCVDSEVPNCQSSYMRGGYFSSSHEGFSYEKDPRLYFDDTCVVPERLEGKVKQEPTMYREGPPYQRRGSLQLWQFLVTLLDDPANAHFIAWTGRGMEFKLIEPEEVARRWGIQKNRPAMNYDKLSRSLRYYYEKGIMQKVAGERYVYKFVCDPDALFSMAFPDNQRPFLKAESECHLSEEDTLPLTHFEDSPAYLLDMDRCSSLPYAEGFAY
Chain of ELF1 (P32519 whole entry): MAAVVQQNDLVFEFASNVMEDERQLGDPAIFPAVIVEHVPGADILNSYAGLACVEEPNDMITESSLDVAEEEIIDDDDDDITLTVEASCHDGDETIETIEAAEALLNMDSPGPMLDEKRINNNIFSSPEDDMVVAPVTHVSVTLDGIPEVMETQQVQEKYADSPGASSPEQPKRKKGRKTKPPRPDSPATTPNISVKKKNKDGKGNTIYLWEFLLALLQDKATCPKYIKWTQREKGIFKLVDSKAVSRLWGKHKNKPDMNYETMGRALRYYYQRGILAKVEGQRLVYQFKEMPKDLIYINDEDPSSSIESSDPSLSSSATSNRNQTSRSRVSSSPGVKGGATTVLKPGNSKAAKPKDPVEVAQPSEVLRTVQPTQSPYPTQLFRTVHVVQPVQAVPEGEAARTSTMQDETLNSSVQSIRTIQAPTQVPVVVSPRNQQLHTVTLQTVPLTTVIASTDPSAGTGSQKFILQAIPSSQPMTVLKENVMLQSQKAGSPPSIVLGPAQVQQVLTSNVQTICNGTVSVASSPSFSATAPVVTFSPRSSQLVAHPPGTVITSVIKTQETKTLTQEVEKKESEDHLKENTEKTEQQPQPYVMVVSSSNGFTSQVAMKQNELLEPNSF
Chain of CRX (O43186 whole entry): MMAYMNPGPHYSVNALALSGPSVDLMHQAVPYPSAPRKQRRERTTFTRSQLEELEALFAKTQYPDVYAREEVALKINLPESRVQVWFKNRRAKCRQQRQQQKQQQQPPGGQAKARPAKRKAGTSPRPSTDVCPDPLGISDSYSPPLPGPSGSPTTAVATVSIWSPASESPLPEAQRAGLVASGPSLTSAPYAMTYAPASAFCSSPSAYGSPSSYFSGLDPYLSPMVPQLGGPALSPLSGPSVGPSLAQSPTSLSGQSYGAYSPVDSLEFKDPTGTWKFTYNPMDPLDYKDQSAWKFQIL
Chain of ELF4 (Q99607 whole entry): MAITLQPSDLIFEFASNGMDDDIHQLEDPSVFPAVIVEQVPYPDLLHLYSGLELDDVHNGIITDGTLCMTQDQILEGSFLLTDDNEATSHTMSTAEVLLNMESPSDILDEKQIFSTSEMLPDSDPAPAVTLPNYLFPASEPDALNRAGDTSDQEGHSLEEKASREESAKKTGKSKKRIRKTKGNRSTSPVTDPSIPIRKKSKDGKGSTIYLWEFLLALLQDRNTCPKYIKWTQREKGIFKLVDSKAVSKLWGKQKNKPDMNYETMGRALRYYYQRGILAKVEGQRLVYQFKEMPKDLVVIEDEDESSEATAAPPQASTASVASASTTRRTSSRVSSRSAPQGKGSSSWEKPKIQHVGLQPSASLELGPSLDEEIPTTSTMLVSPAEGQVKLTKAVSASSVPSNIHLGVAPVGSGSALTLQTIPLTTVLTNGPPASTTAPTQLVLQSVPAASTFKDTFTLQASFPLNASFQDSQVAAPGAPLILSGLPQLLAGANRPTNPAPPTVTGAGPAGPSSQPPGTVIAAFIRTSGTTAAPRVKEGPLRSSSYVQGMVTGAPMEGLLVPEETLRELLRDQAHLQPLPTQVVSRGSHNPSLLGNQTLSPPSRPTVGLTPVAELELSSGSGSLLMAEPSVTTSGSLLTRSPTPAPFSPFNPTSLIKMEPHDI

Take CCGAAG: the binding signal is 1.12 fold enrichment (6-mer frequency, TF over GST control) in the assay with FLI1; 1.09 fold enrichment (6-mer frequency, TF over GST control) with ELK1; 1.12 fold enrichment (6-mer frequency, TF over GST control) with GABPA; 1 fold enrichment (6-mer frequency, TF over GST control) with ELF1; 1.03 fold enrichment (6-mer frequency, TF over GST control) with EHF; 1.04 fold enrichment (6-mer frequency, TF over GST control) with SPIB. Besides, the binding signal with ELK3 was 1.03 fold enrichment (6-mer frequency, TF over GST control); with FEV, 1.04 fold enrichment (6-mer frequency, TF over GST control); with ETV5, 1.02 fold enrichment (6-mer frequency, TF over GST control); with HSF1, 1.35 fold enrichment (6-mer frequency, TF over GST control); in the assay with SPIC it was 1.23 fold enrichment (6-mer frequency, TF over GST control); with ELF4, 1.05 fold enrichment (6-mer frequency, TF over GST control). Besides, the binding signal with ELK4 was 1.2 fold enrichment (6-mer frequency, TF over GST control); with ETV2, 1.31 fold enrichment (6-mer frequency, TF over GST control); in the assay with ELF3, 1.02 fold enrichment (6-mer frequency, TF over GST control); with CRX, 1.11 fold enrichment (6-mer frequency, TF over GST control); in the assay with ETV1 it was 1.01 fold enrichment (6-mer frequency, TF over GST control).

The values above are taken from PMC7862700, “An all-to-all approach to the identification of sequence-specific readers for epigenetic DNA modifications on cytosine”.
